Reference: PubChem BioAssay (NCATS)
Results filed as inconclusive are left out. Where a call stands in place of a potency, no number is given. The source made the active and inactive calls. Calls come from the whole dose curve; as a rule, active = well fitted inhibition curve with a large enough effect; inconclusive = small, poorly fitted or top-dose-only effect; inactive = flat fitted curve, though single readings scatter.

Assays:
Experiment in all cases: qHTS profiling for inhibitors of Plasmodium falciparum proliferation (AID 504749); note: nearly all actives have a fitted effect of over 60% in size
Details in all cases: P. falciparum in erythrocytes, SYBR Green DNA, 72 h; series mostly up to 28.7 µM
CP215 = tested on: CP215
Procedure, shortened: (§1)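 Quantitative HTS: compounds pinned into medium, infected erythrocytes added (0.3% parasitemia, 2.5% hematocrit), 72 h culture at 37 C under 5% CO2. Saponin/Triton lysis with SYBR Green I, overnight RT, then fluorescence read.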

CP237 = tested on: CP237
Procedure, shortened: as §1

CP250 = tested on: CP250
Procedure, shortened: as §1

CP262 = tested on: CP262
Procedure, shortened: as §1

CP265 = tested on: CP265
Procedure, shortened: as §1

CP266 = tested on: CP266
Procedure, shortened: as §1

CP192 = tested on: CP192
Procedure, shortened: as §1

CP194 = tested on: CP194
Procedure, shortened: as §1

CP201 = tested on: CP201
Procedure, shortened: as §1

CP211 = tested on: CP211
Procedure, shortened: as §1

CP256 = tested on: CP256
Procedure, shortened: as §1

CP260 = tested on: CP260
Procedure, shortened: as §1

CP203 = tested on: CP203
Procedure, shortened: as §1

CP217 = tested on: CP217
Procedure, shortened: as §1

CP238 = tested on: CP238
Procedure, shortened: as §1

CP247 = tested on: CP247
Procedure, shortened: as §1

CP252 = tested on: CP252
Procedure, shortened: as §1

CP268 = tested on: CP268
Procedure, shortened: as §1

CP269 = tested on: CP269
Procedure, shortened: as §1
Potency is the fitted concentration of half-maximal effect.

Row | SMILES | Potency (CP215) | Potency (CP237) | Potency (CP250) | Potency (CP262) | Potency (CP265) | Potency (CP266) | Potency (CP192) | Potency (CP194) | Potency (CP201) | Potency (CP211) | Potency (CP256) | Potency (CP260) | Potency (CP203) | Potency (CP217) | Potency (CP238) | Potency (CP247) | Potency (CP252) | Potency (CP268) | Potency (CP269)
1 | CN(C)CCN1C(=O)c2ccccc2N(C)c2ccccc21 | inactive | 3.98 µM (active) | inactive | inactive | 12.6 µM (active) | inactive |  |  |  |  |  |  |  |  |  |  |  |  | 
2 | CC1CCc2c(N3CCC(O)CC3)c(F)cc3c(=O)c(C(=O)O)cn1c23 (configuration not stated) |  |  | inactive |  | inactive |  | inactive | inactive | inactive | inactive | inactive | 12.6 µM (active) |  |  |  |  |  |  | 
3 | COc1cc(O)c(C(=O)c2ccccc2)cc1S(=O)(=O)O | inactive | inactive | inactive | inactive |  | inactive | inactive | inactive | inactive | inactive |  |  | inactive | inactive | inactive | inactive | inactive | inactive | 
4 | O=[N+]([O-])c1cccc(S(=O)(=O)NCCNS(=O)(=O)c2cccc([N+](=O)[O-])c2)c1 | inactive |  | inactive |  | inactive | inactive | inactive | inactive | inactive | inactive | inactive |  |  | inactive | inactive | inactive | inactive |  | 
5 | CCNC(=O)/C=C/c1cccc(Br)c1 | inactive | inactive |  | inactive |  | inactive | inactive | inactive | inactive | inactive |  |  | inactive | inactive | inactive |  |  | inactive | inactive
6 | O=C(CN1CCN(Cc2ccc3c(c2)OCO3)CC1)N1c2ccccc2Sc2ccccc21 |  |  |  |  | 7.94 µM (active) | inactive | inactive |  | inactive |  |  | 8.91 µM (active) |  | 11.2 µM (active) |  |  |  |  | 
7 | CCOC(=O)Nc1ccc2c(c1)N(C(=O)CCN1CCOCC1)c1ccccc1S2 | inactive | inactive | inactive | inactive | inactive | inactive | inactive | inactive | inactive | inactive | inactive | inactive | inactive | inactive | inactive | inactive | inactive | inactive | inactive
8 | CCCCCCCCCCCCOCCOCCOCCOCCOCCOCCOCCOCCOCCO | inactive | inactive |  | inactive |  | inactive | inactive | inactive | inactive | inactive |  |  | inactive |  |  |  |  | inactive | inactive
9 | CN(C)CCOC(c1ccc(Cl)cc1)c1ccccn1 (configuration not stated) | inactive |  | inactive | inactive | 7.08 µM (active) |  | inactive |  |  | inactive |  |  |  |  |  |  |  |  | 
10 | NC1CCN(c2nc3c(cc2F)c(=O)c(C(=O)O)cn3-c2ccc(F)cc2F)C1 (configuration not stated) |  |  | inactive |  |  |  | inactive |  |  |  |  |  |  |  |  | inactive |  |  | 
11 | CC(C)(Cc1c[nH]c2ccccc12)NCC(O)COc1ccccc1C#N (configuration not stated) | inactive | 10 µM (active) |  |  |  |  | inactive |  | inactive |  |  |  |  |  |  |  |  |  | 
12 | CC(C)(C)CC(C)(C)c1ccc(O)c(-n2nc3ccccc3n2)c1 | inactive |  |  | inactive |  | inactive | inactive | inactive | inactive | inactive |  |  | inactive |  |  | 11.2 µM (active) |  | inactive | inactive
13 | COc1ccc(C(=O)c2ccccc2)c(O)c1 | inactive | inactive |  | inactive |  | inactive | inactive | inactive | inactive | inactive | inactive |  | inactive | inactive | inactive | inactive | inactive | inactive | inactive
14 | O=C(CCN1CCN2CCCC2C1)N1c2ccccc2Sc2ccc(Cl)cc21 (configuration not stated) |  |  | inactive | inactive | inactive |  | inactive | inactive | inactive | inactive |  |  | inactive |  |  |  |  | inactive | 
15 | Cc1ccc(-c2ncc(Cl)cc2-c2ccc(S(C)(=O)=O)cc2)cn1 |  |  |  | inactive |  | inactive | inactive | inactive | inactive | inactive |  | inactive |  |  |  |  |  |  | 
16 | Oc1ccc(Cl)cc1Cc1cc(Cl)ccc1O |  |  | inactive | inactive |  | inactive | inactive | inactive |  | inactive |  |  |  |  | inactive | 11.2 µM (active) | 12.6 µM (active) | inactive | inactive
17 | Cc1cc2c(OCC(CNC(C)(C)C)OC(=O)c3ccccc3)cccc2[nH]1 (configuration not stated) |  | 11.2 µM (active) | inactive | inactive | inactive | inactive | inactive | inactive | inactive | inactive | inactive | 11.2 µM (active) |  | inactive | inactive |  | inactive |  | 
18 | CN(C)CCC[C@@]1(c2ccc(F)cc2)OCc2cc(C#N)ccc21 |  | inactive | inactive | inactive | inactive | inactive | inactive | inactive | inactive | inactive |  | inactive |  | inactive | inactive | inactive | inactive | inactive | 
19 | CC(=O)O[C@H]1C[C@@H]2CC[C@@H]3[C@H](CC[C@@]4(C)[C@H]3C[C@H]([N+]3(C)CCCCC3)[C@@H]4OC(C)=O)[C@@]2(C)C[C@@H]1N1CCCCC1 |  |  |  |  |  |  |  | inactive |  |  |  |  |  |  |  | inactive |  | inactive | 
20 | C[N+]1(C)CCC(=C(c2ccccc2)c2ccccc2)CC1 | inactive | inactive | inactive |  | inactive |  |  | inactive | inactive | inactive |  |  | inactive | inactive | inactive | inactive | inactive |  | 
21 | Cc1ccc2c(Br)cc(Br)c(O)c2n1 | 9.53 µM (active) |  |  | inactive |  |  |  | 13.5 µM (active) |  | 15.1 µM (active) |  |  |  | 10 µM (active) |  | 11.2 µM (active) |  |  | 
22 | CN(Cc1ccc(C(C)(C)C)cc1)Cc1cccc2ccccc12 | inactive | inactive | inactive | inactive | inactive | inactive | inactive | inactive | inactive | inactive | inactive | inactive | inactive | inactive | inactive | inactive | inactive | inactive | inactive
